About 79,000 compounds went through this panel and 15% of them were active in at least one assay; those are over-represented in the sample as a whole. Unmarked numbers belong to inactive results. The source made the active and inactive calls. Cut-off read from the data, not from the text of the source: active = growth inhibition above about 70%; inactive = the rest.

The test is described as follows: NCI Yeast Anticancer Drug Screen. Data for the CLN2oe strain (AID 163).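 Note: 0% = growth of vehicle-only control cultures.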 The settings on record: S. cerevisiae CLN2oe strain, stronger effect = higher value. As to the method: Growth inhibition of yeast strains with defined genetic alterations is measured as a screen for potential anti-cancer activity. Selected strains with alterations in DNA damage repair or cell cycle control were exposed to compounds and growth inhibition was measured relative to vehicle treated controls. The strain used in this assay is CLN2oe

Regarding `CCCC(=O)OC(OC(=O)CCC)c1ccc([N+](=O)[O-])o1`, the growth inhibition (at 1.2 µM) is -1%; the growth inhibition (at 3.7 µM) is -8%; the growth inhibition (at 11.0 µM) is -10%; the growth inhibition (at 33.0 µM) was -5%; the growth inhibition (at 100.0 µM) is 8%.
Turning to `CCOC(=O)c1[nH]c2cccc3c2c1CC(Br)C3=O` (stereo not given), the growth inhibition runs as follows: (at 1.2 µM) -48%; (at 3.7 µM) -44%; (at 11.0 µM) -69%; (at 33.0 µM) -39%; (at 100.0 µM) 67%.
As for `O=C(Cc1ccccc1F)NC1=C(Cl)C(=O)c2ccccc2C1=O`, the growth inhibition is 1% (at 1.2 µM); 18% (at 3.7 µM); 19% (at 11.0 µM); -1% (at 33.0 µM); 27% (at 100.0 µM).
Take `O=S(=O)(O)CC[S][Sn]([S]CCS(=O)(=O)O)([c]1ccccc1)[c]1ccccc1`: the growth inhibition is, setting by setting: (at 1.2 µM) 20%; (at 3.7 µM) 20%; (at 11.0 µM) 72% (active); (at 33.0 µM) 96% (active); (at 100.0 µM) 98% (active).
For `CC[C@@]1(OC(=O)CN(C)C)C(=O)OCc2c1cc1n(c2=O)Cc2cc3ccccc3nc2-1`, the growth inhibition (at 1.2 µM) is -7%; the growth inhibition (at 3.7 µM) is 2%; the growth inhibition (at 11.0 µM) was 31%; the growth inhibition (at 33.0 µM) is 73% (active); the growth inhibition (at 100.0 µM) is 87% (active).
The corresponding values for `O=C(O)NCC1CCCCC1` (tested in a mixture with another compound) are 1%, -7%, -6%, -5% and 26%.
For `O=C(O)/C=C\C(=O)NNc1ccc(Br)cc1`, the growth inhibition runs as follows: (at 1.2 µM) -6%; (at 3.7 µM) 96% (active); (at 11.0 µM) 99% (active); (at 33.0 µM) 99% (active); (at 100.0 µM) 99% (active).
Consider `N#C/C(=C1C=C/C(=N\O)C(Cl)=C\1)c1ccccc1`, for which the growth inhibition by setting is: (at 1.2 µM) 2%; (at 3.7 µM) 3%; (at 11.0 µM) 6%; (at 33.0 µM) 15%; (at 100.0 µM) 13%.

For the origin of these results see PubChem BioAssay (NCI).
